# Test results: the supplement of paper PMC8728848
# Only a selection was taken, and the strongest signals are over-represented in it overall.
# B1: LTL (Lotus tetragonolobus), P19664 (protein)
# chain: VSFNYTEFKDDGSLILQGDAKIWTDGRLAMPTDPLVNNPKTTRSAGRALYATPVPIWDSATGNVASFVTSFNFLFVIRELKYTPTDGLVFFLAPVGTEIPSGSTGGFLGIFDGSNGFNQFVAVEFDSYHNIWDPKSLRSSHVGIDVNSIMSLKAVNWNRVSGSLEKATIIYDSQTNILSVVMTSQNGQITTIYGTIDLKTVLPEKVSVGFSATTGNPEREKHDIYSWSFTSTLKEPEEQA
# Columns and labels:
# Experiment in all cases: glycan array binding signal (z-score within array); higher = stronger binding
# Details in all cases: glycan notation: IUPAC condensed, linker removed
# [1] = target: Fuc(a1-2)Gal(b1-3)GalNAc(b1-3)Gal(b1-4)Glc
# In short: (§1)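 The Consortium for Functional Glycomics database supplied 3228 glycan arrays, of which those lacking an available protein sequence were dropped. The binding signal, a within-array Z-score, was averaged across arrays of the same protein sequence and across linkers. Negative scores can be read as non-binding.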
# [2] = target: Fuc(a1-2)Gal(b1-3)[Fuc(a1-4)]GlcNAc(b1-2)Man(a1-3)[Fuc(a1-2)Gal(b1-3)[Fuc(a1-4)]GlcNAc(b1-2)Man(a1-3)]Man(b1-4)GlcNAc(b1-4)GlcNAc
# In short: as §1
# [3] = target: Fuc(a1-2)Gal(b1-3)[Fuc(a1-4)]GlcNAc(b1-3)[Gal(b1-4)GlcNAc(b1-6)]Gal(b1-4)Glc
# In short: as §1
# Fuc(a1-2)Gal(b1-4)GlcNAc = target: Fuc(a1-2)Gal(b1-4)GlcNAc
# In short: as §1
# [4] = target: Fuc(a1-2)Gal(b1-4)GlcNAc6S
# In short: as §1
# [5] = target: Fuc(a1-2)Gal(b1-4)[Fuc(a1-3)]GlcNAc
# In short: as §1
# Fuc(a1-2)GlcNAc = target: Fuc(a1-2)GlcNAc
# In short: as §1
# [6] = target: Fuc(a1-2)[Gal(a1-3)]Gal(b1-3)GalNAc
# In short: as §1
# [7] = target: Fuc(a1-2)[Gal(a1-3)]Gal(b1-4)Glc
# In short: as §1
# [8] = target: Fuc(a1-2)[Gal(a1-3)]Gal(b1-4)GlcNAc(b1-6)GalNAc
# In short: as §1
# [9] = target: Fuc(a1-2)[GalNAc(a1-3)]Gal
# In short: as §1
# [10] = target: Fuc(a1-2)[GalNAc(a1-3)]Gal(b1-4)GlcNAc(b1-3)GalNAc
# In short: as §1
# [11] = target: Fuc(a1-3)[Gal(b1-4)]GlcNAc(b1-3)Gal(b1-4)[Fuc(a1-3)]GlcNAc(b1-3)Gal(b1-4)[Fuc(a1-3)]GlcNAc
# In short: as §1
# [12] = target: Fuc(a1-3)[Gal3S(b1-4)]Glc6S
# In short: as §1
# Gal(b1-3)GalNAc(b1-3)Gal = target: Gal(b1-3)GalNAc(b1-3)Gal
# In short: as §1
# [13] = target: Gal(b1-3)GalNAc(b1-3)Gal(a1-4)Gal(b1-4)Glc
# In short: as §1
# [14] = target: Gal(b1-3)[Fuc(a1-4)]GlcNAc(b1-3)Gal(b1-4)GlcNAc
# In short: as §1
# [15] = target: Gal(b1-3)[Neu5Ac(a2-6)]GalNAc
# In short: as §1
# Gal(b1-4)Gal = target: Gal(b1-4)Gal
# In short: as §1
# [16] = target: Gal(b1-4)GlcNAc(b1-3)Gal(b1-4)GlcNAc(b1-3)Gal(b1-4)GlcNAc(b1-2)Man(a1-3)[Gal(b1-4)GlcNAc(b1-3)Gal(b1-4)GlcNAc(b1-3)Gal(b1-4)GlcNAc(b1-2)Man(a1-6)]Man(b1-4)GlcNAc(b1-4)GlcNAc
# In short: as §1
# [17] = target: Gal(b1-4)GlcNAc(b1-3)Gal(b1-4)GlcNAc(b1-3)Gal(b1-4)GlcNAc(b1-3)Gal(b1-4)GlcNAc(b1-2)Man(a1-3)[Gal(b1-4)GlcNAc(b1-3)Gal(b1-4)GlcNAc(b1-3)Gal(b1-4)GlcNAc(b1-3)Gal(b1-4)GlcNAc(b1-2)Man(a1-6)]Man(b1-4)GlcNAc(b1-4)GlcNAc
# In short: as §1
# [18] = target: Gal(b1-4)GlcNAc(b1-3)Gal(b1-4)GlcNAc(b1-3)GalNAc
# In short: as §1
# [19] = target: Gal(b1-4)GlcNAc(b1-3)Gal(b1-4)GlcNAc(b1-3)[Gal(b1-4)GlcNAc(b1-3)Gal(b1-4)GlcNAc(b1-6)]GalNAc
# In short: as §1
# Gal3S(b1-3)GalNAc = target: Gal3S(b1-3)GalNAc
# In short: as §1
# [20] = target: Gal3S(b1-4)[Fuc(a1-3)]GlcNAc6S
# In short: as §1
# Gal3S6S(b1-4)GlcNAc = target: Gal3S6S(b1-4)GlcNAc
# In short: as §1
# Gal6S(b1-4)Glc = target: Gal6S(b1-4)Glc
# In short: as §1
# Gal6S(b1-4)GlcNAc = target: Gal6S(b1-4)GlcNAc
# In short: as §1
# [21] = target: GalNAc(b1-4)GlcNAc(b1-2)Man(a1-3)[GalNAc(b1-4)GlcNAc(b1-2)Man(a1-6)]Man(b1-4)GlcNAc(b1-4)GlcNAc
# In short: as §1
binder,measurement,setting,value
B1,glycan array binding signal (z-score),[1],0.013
same,glycan array binding signal (z-score),[2],0.157
same,glycan array binding signal (z-score),[3],-0.265
same,glycan array binding signal (z-score),Fuc(a1-2)Gal(b1-4)GlcNAc,0.463
same,glycan array binding signal (z-score),[4],-0.057
same,glycan array binding signal (z-score),[5],4.58
same,glycan array binding signal (z-score),Fuc(a1-2)GlcNAc,2.03
same,glycan array binding signal (z-score),[6],0.102
same,glycan array binding signal (z-score),[7],-0.211
same,glycan array binding signal (z-score),[8],-0.201
same,glycan array binding signal (z-score),[9],-0.25
same,glycan array binding signal (z-score),[10],-0.219
same,glycan array binding signal (z-score),[11],8.86
same,glycan array binding signal (z-score),[12],0.757
same,glycan array binding signal (z-score),Gal(b1-3)GalNAc(b1-3)Gal,-0.295
same,glycan array binding signal (z-score),[13],0.007
same,glycan array binding signal (z-score),[14],-0.389
same,glycan array binding signal (z-score),[15],-0.277
same,glycan array binding signal (z-score),Gal(b1-4)Gal,-0.131
same,glycan array binding signal (z-score),[16],3.1
same,glycan array binding signal (z-score),[17],0.014
same,glycan array binding signal (z-score),[18],2.04
same,glycan array binding signal (z-score),[19],2.93
same,glycan array binding signal (z-score),Gal3S(b1-3)GalNAc,-0.003
same,glycan array binding signal (z-score),[20],-0.287
same,glycan array binding signal (z-score),Gal3S6S(b1-4)GlcNAc,0.068
same,glycan array binding signal (z-score),Gal6S(b1-4)Glc,-0.131
same,glycan array binding signal (z-score),Gal6S(b1-4)GlcNAc,-0.022
same,glycan array binding signal (z-score),[21],1.48
